Reference: the supplement of paper PMC9262897, “Low-cost anti-mycobacterial drug discovery using engineered E. coli” (Nature Communications, 2022)
Where a name gives a salt, the structure may show the parent alone. ± gives the standard deviation of the averaged measurements.

How the values were obtained:
Assay in all cases: growth (OD600 after 10 h); higher = more growth (less inhibition)
[1] = tested on: E. coli TESEC Alr+ wild-type control; conditions: compound 0.1 mM; raw OD600 reference: median of DMSO wells 0.241, cell-free background 0.041
Procedure: (§1)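 TESEC Mtb Alr E. coli, or the Alr+ wild-type control, in 384-well plates with Prestwick library compounds at 0.1 mM and 1% DMSO, across arabinose induction levels of 1E3 to 1E7 nM. Growth is read as OD600 after 10 h at 37 °C in triplicate biological replicates.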

[2] = tested on: E. coli TESEC Mtb Alr; conditions: compound 0.1 mM
Procedure: as §1

[3] = tested on: E. coli TESEC Mtb Asd; conditions: compound 0.1 mM
Procedure: (§2)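 TESEC E. coli strains in which the native enzyme is deleted and replaced by arabinose-inducible Mtb Asd, DapB, CysH or TrpD, each grown in its selective medium. Strains were screened against the Prestwick library at 0.1 mM and 1% DMSO in 384-well format at low and high arabinose induction. Growth is read as OD600 after 10 h in triplicate.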

[4] = tested on: E. coli TESEC Mtb DapB; conditions: compound 0.1 mM
Procedure: as §2

[5] = tested on: E. coli TESEC Alr+ wild-type control; conditions: compound 0.1 mM; raw OD600 reference: median of DMSO wells 0.49, cell-free background 0.052
Procedure: (§3)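 TESEC Mtb Alr E. coli (ΔaraC ΔtolC ΔentC Δalr ΔdadX, arabinose-inducible Mtb Alr) or the Alr+ wild-type control strain, grown in defined M9-fructose medium without D-alanine in 96-well plates with Prestwick library compounds at 0.1 mM and 1% DMSO. Low Alr induction is 0.1 µM arabinose and high induction is 10 mM arabinose.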

[6] = tested on: E. coli TESEC Mtb Alr; conditions: compound 0.1 mM; remark: listed apart in the source
Procedure: as §3

[7] = arabinose 1000 nM, raw OD600 reference: median of DMSO wells 0.294, cell-free background 0.041
[8] = arabinose 10000 nM, raw OD600 reference: median of DMSO wells 0.264, cell-free background 0.041
[9] = arabinose 100000 nM, raw OD600 reference: median of DMSO wells 0.201, cell-free background 0.041
[10] = arabinose 1000000 nM, raw OD600 reference: median of DMSO wells 0.193, cell-free background 0.041
[11] = arabinose 10000000 nM, raw OD600 reference: median of DMSO wells 0.146, cell-free background 0.041
[12] = arabinose induction (level): High, raw OD600 reference: median of DMSO wells 0.331, cell-free background 0.041
[13] = arabinose induction (level): Low, raw OD600 reference: median of DMSO wells 0.417, cell-free background 0.041
[14] = arabinose induction (level): High, raw OD600 reference: median of DMSO wells […], cell-free background 0.041
[15] = arabinose induction (level): Low, raw OD600 reference: median of DMSO wells 0.227, cell-free background 0.041
[16] = arabinose 100 nM, raw OD600 reference: median of DMSO wells 0.413, cell-free background 0.052
[17] = arabinose 10000000 nM, raw OD600 reference: median of DMSO wells […], cell-free background 0.052

Row | Compound | growth [1] | growth [2, 7] | growth [2, 8] | growth [2, 9] | growth [2, 10] | growth [2, 11] | growth [3, 12] | growth [3, 13] | growth [4, 14] | growth [4, 15] | growth [5] | growth [6, 16] | growth [6, 17]
1 | C[C@]12CC[C@@H]3c4ccc(O)cc4CC[C@H]3[C@@H]1CCC2=O [Estrone] | 0.185 ± 0.0043 | 0.249 ± 0.0084 | 0.23 ± 0.0023 | 0.187 ± 0.0045 | 0.153 ± 0.0041 | 0.129 ± 0.0036 | 0.281 ± 0.031 | 0.36 ± 0.074 | 0.208 ± 0.026 | 0.201 ± 0.022 | 0.511 ± 0.013 | 0.402 ± 0.011 | 0.291 ± 0.0057
2 | CC1(C)O[C@@H]2[C@@H](CO[C@@]3(COS(N)(=O)=O)OC(C)(C)O[C@@H]23)O1 [Topiramate] | 0.234 ± 0.0043 | 0.291 ± 0.0074 | 0.2714 ± 0.0027 | 0.18 ± 0.018 | 0.204 ± 0.0062 | 0.136 ± 0.0016 | 0.243 ± 0.055 | 0.295 ± 0.057 | 0.19 ± 0.01 | 0.203 ± 0.022 | 0.541 ± 0.075 | 0.4226 ± 0.0021 | 0.302 ± 0.0096
3 | CC(C)NCC(O)COc1ccc(COCCOC(C)C)cc1 (stereo not given) [Bisoprolol fumarate] | 0.227 ± 0.01 | 0.302 ± 0.01 | 0.254 ± 0.01 | 0.222 ± 0.032 | 0.192 ± 0.0099 | 0.14 ± 0.0055 | 0.391 ± 0.017 | 0.467 ± 0.07 | 0.184 ± 0.017 | 0.227 ± 0.027 | 0.448 ± 0.022 | 0.409 ± 0.016 | 0.37 ± 0.028
4 | CNC(=C[N+](=O)[O-])NCCSCc1csc(CN(C)C)n1 [Nizatidine] | 0.241 ± 0.0083 | 0.301 ± 0.018 | 0.274 ± 0.0044 | 0.21 ± 0.015 | 0.189 ± 0.0052 | 0.14 ± 0.0024 | 0.368 ± 0.033 | 0.438 ± 0.012 | 0.205 ± 0.019 | 0.228 ± 0.025 | 0.561 ± 0.066 | 0.408 ± 0.015 | 0.342 ± 0.01
5 | CNCCC=C1c2ccccc2C=Cc2ccccc21 [Norcyclobenzaprine] | 0.182 ± 0.016 | 0.194 ± 0.022 | 0.254 ± 0.014 | 0.157 ± 0.0048 | 0.0991 ± 0.0027 | 0.111 ± 0.0032 | 0.204 ± 0.045 | 0.238 ± 0.036 | 0.186 ± 0.009 | 0.21 ± 0.0089 | 0.514 ± 0.015 | 0.419 ± 0.011 | 0.212 ± 0.011
6 | CCN(CC)CCOC(=O)C(Cc1cccc2ccccc12)CC1CCCO1 (stereo not given) [Nafronyl oxalate] | 0.15 ± 0.0052 | 0.219 ± 0.0043 | 0.255 ± 0.014 | 0.157 ± 0.0057 | 0.0991 ± 0.0023 | 0.151 ± 0.0053 | 0.127 ± 0.0055 | 0.309 ± 0.11 | 0.184 ± 0.019 | 0.174 ± 0.008 | 0.464 ± 0.015 | 0.407 ± 0.0062 | 0.293 ± 0.015
7 | C[C@H](CCC(=O)O)[C@H]1CC[C@H]2[C@@H]3CC[C@@H]4C[C@H](O)CC[C@]4(C)[C@H]3CC[C@]12C [Lithocholic acid] | 0.255 ± 0.011 | 0.312 ± 0.011 | 0.266 ± 0.0075 | 0.207 ± 0.012 | 0.169 ± 0.0078 | 0.173 ± 0.0071 | 0.462 ± 0.008 | 0.404 ± 0.022 | 0.214 ± 0.011 | 0.229 ± 0.021 | 0.386 ± 0.047 | 0.325 ± 0.037 | 0.3 ± 0.017
8 | Nc1ccc(/N=N/c2ccccc2)c(N)n1 [Phenazopyridine hydrochloride] | 0.152 ± 0.0064 | 0.172 ± 0.0075 | 0.251 ± 0.0051 | 0.144 ± 0.0084 | 0.184 ± 0.0075 | 0.16 ± 0.009 | 0.255 ± 0.039 | 0.22 ± 0.016 | 0.196 ± 0.01 | 0.189 ± 0.022 | 0.405 ± 0.014 | 0.414 ± 0.0063 | 0.301 ± 0.021
9 | Cc1cc(/C=C/c2ccc3cc(N(C)C)ccc3[n+]2C)c(C)n1-c1ccccc1 [Pyrvinium pamoate] | 0.0976 ± 0.0031 | 0.0602 ± 0.0021 | 0.0614 ± 0.0072 | 0.0747 ± 0.009 | 0.0511 ± 0.00066 | 0.0872 ± 0.0092 | 0.071 ± 0.00096 | 0.0642 ± 0.0028 | 0.0704 ± 0.0048 | 0.0798 ± 0.011 | 0.141 ± 0.019 | 0.142 ± 0.013 | 0.162 ± 0.025
10 | O=C(O)c1cc(=O)c2c(OCC(O)COc3cccc4oc(C(=O)O)cc(=O)c34)cccc2o1 [Cromolyn disodium salt] | 0.2571 ± 0.0016 | 0.311 ± 0.019 | 0.275 ± 0.0036 | 0.21 ± 0.014 | 0.201 ± 0.011 | 0.14 ± 0.0057 | 0.389 ± 0.04 | 0.489 ± 0.01 | 0.189 ± 0.013 | 0.228 ± 0.034 | 0.602 ± 0.064 | 0.403 ± 0.011 | 0.361 ± 0.01
11 | CC[C@H](C)C(=O)O[C@H]1C[C@H](O)C=C2C=C[C@H](C)[C@H](CC[C@@H](O)C[C@@H](O)CC(=O)O)[C@H]21 [Pravastatin] | 0.229 ± 0.013 | 0.309 ± 0.0081 | 0.297 ± 0.013 | 0.222 ± 0.024 | 0.185 ± 0.019 | 0.152 ± 0.0073 | 0.323 ± 0.015 | 0.37 ± 0.059 | 0.209 ± 0.0069 | 0.225 ± 0.025 | 0.455 ± 0.03 | 0.4188 ± 0.0036 | 0.337 ± 0.026
12 | CN(CCCCCCCCCCN(C)C(=O)Oc1cccc([N+](C)(C)C)c1)C(=O)Oc1cccc([N+](C)(C)C)c1 [Demecarium bromide] | 0.04127 ± 0.00031 | 0.0415 ± 0.00053 | 0.03993 ± 5.8e-05 | 0.0453 ± 0.0065 | 0.03943 ± 0.00023 | 0.0426 ± 0.0012 | 0.0473 ± 0.00079 | 0.047 ± 0.0013 | 0.0492 ± 0.00091 | 0.0493 ± 0.0005 | 0.051 ± 0.00093 | 0.0633 ± 0.0063 | 0.0536 ± 0.0014
13 | CCOC(=O)OC(C)OC(=O)[C@@H]1N2C(=O)[C@@H](NC(=O)[C@H](N)c3ccccc3)[C@H]2SC1(C)C (stereo not given in full) [Bacampicillin hydrochloride] | 0.239 ± 0.011 | 0.305 ± 0.011 | 0.269 ± 0.0047 | 0.356 ± 0.0077 | 0.17 ± 0.0089 | 0.198 ± 0.006 | 0.237 ± 0.13 | 0.325 ± 0.034 | 0.185 ± 0.016 | 0.188 ± 0.0087 | 0.611 ± 0.013 | 0.41 ± 0.0064 | 0.338 ± 0.017
14 | CCN1CCN(C(=O)N[C@@H](C(=O)N[C@@H]2C(=O)N3[C@@H]2SC(C)(C)[C@@H]3C(=O)O)c2ccccc2)C(=O)C1=O [Piperacillin sodium salt] | 0.237 ± 0.0061 | 0.295 ± 0.014 | 0.268 ± 0.0055 | 0.204 ± 0.0097 | 0.201 ± 0.0086 | 0.133 ± 0.0047 | 0.328 ± 0.021 | 0.4754 ± 0.0046 | 0.204 ± 0.01 | 0.207 ± 0.025 | 0.508 ± 0.061 | 0.405 ± 0.013 | 0.354 ± 0.011
15 | CCN(CC)CCOC(=O)C1(c2ccc([N+](=O)[O-])cc2)CCCC1 [Nitrocaramiphen hydrochloride] | 0.235 ± 0.015 | 0.281 ± 0.0086 | 0.253 ± 0.0047 | 0.148 ± 0.0071 | 0.147 ± 0.0043 | 0.137 ± 0.0018 | 0.205 ± 0.059 | 0.426 ± 0.0056 | 0.161 ± 0.01 | 0.18 ± 0.017 | 0.488 ± 0.054 | 0.412 ± 0.017 | 0.324 ± 0.03
